From PubChem BioAssay (NCI)
“And” between values parts separate entries of the source, which are not always exact repeats. Equal entries are not always repeated. The panel holds about 83,000 compounds, 20% with a hit somewhere; the sample as a whole holds those more often.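 Note: values are percent growth. 100 is the growth of untreated cells, values between 100 and 0 indicate rising inhibition; between -100 and 0 indicates cell death.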 A number with no mark means an inactive call. The source made the active and inactive calls. Rule for the calls: active = growth percent below 10; inactive = the rest.

System: MDA-MB-468 breast
Assay: NCI-60 one-dose screen, 48 h (100 = growth as untreated, 0 = no growth, -100 = all killed)
Details: 10 µM unless noted

Structure (SMILES)	growth
Oc1ccc(Cl)cc1-c1cc(-c2ccc(F)cc2)n[nH]1	-0.461% (active)
COc1ccc(-c2nn(-c3ccccc3)cc2/C=C/C(=O)NNC(=O)Nc2ccc(C)cc2)cc1	102%
CC1(O)CCCCC1O (stereo not given)	108%
ClC1=C2NC=NC2n2c(nnc2-c2ccc(Cl)cc2)N1 (stereo not given)	91.6%
ClC1C2CC(c3ccccc32)C1Cl (stereo not given)	104%
Cn1c(=O)cc(NC(=O)CN2CCN(c3cc4c(cc3F)c(=O)c(C(=O)O)cn4C3CC3)CC2)[nH]c1=O	92.6%
C#C[C@H](O)/C=C/CCCCCCC#C[C@H](O)CC[C@@H](O)C#CCCCCCC/C=C/[C@@H](O)C#C	97.6%
COc1ccc2c(c1)C(=O)c1c-2c(=O)n(CCCN(C)C)c2cc(OC)c(OC)cc12	44.5%
Nc1c2ccccc2nc2ccccc12 (tested in a mixture with another compound)	-18.6% (active)
CN(C)CCCN(Cc1ccccc1O)C(=S)Nc1ccc(Cl)cc1	89.6%
O=C1OCC2=C1C(c1cccc(Cl)c1)c1cc3c(cc1N2CCO)OCO3 (stereo not given)	-10.2% (active)
COC(=O)c1ccc(C2Nc3ccc(S(=O)(=O)Nc4ccc(C)c(C)c4)cc3C3OCCC23)cc1 (stereo not given)	54.7%
CC(C)c1ccc(Cn2ccc3c4c(N)nc(NC5CC5)nc4ccc32)cc1	-76% (active)
NCCCN	107%
CCCCCC(=O)OCC(=O)O[C@@H]1C[C@]2(C(C)C)O[C@@]1(C)[C@@H]1CC[C@@H](C)[C@H]1[C@@H]2OC(=O)/C=C/c1ccccc1	70%
[2H]c1nc(=Nc2cc(NC(=O)C=C)c(N(C)CCN(C)C)cc2OC)[nH]c(-c2cn(C([2H])([2H])[2H])c3ccccc23)c1[2H]	-9.46% (active)
COc1cc(NC(=O)c2cncnc2Nc2ccc3c(ccn3Cc3cccc(F)c3)c2)cc(OC)c1	42.8%
COC(=O)C1(C)COP(=O)(NC23CC4CC(CC(C4)C2)C3)OC1 (stereo not given)	110%
OC1CCN(CCCOc2c3ccccc3nc3c2oc2ccccc23)CC1	-16.4% (active)
COc1ccc(C(=O)c2ccc(OC)c(OC)c2OC)cc1	-7.95% (active) and -19% (active)

Structure (SMILES)	growth
COc1cc(OCc2cccc(-c3ccccc3)c2C)cc(OC)c1CN1CCCCC1C(=O)NCCOCCOCCN (stereo not given)	30%
CC1=NCC2NC(=O)NC(C)=C12 (stereo not given)	92.3%
COc1ccc(-c2cc(-c3c(C)oc4cc5occc5c(OC)c4c3=O)nc(N)c2C#N)cc1OC	76.2%
O=C(CN1CCN(c2cc3c(cc2F)c(=O)c(C(=O)O)cn3C2CC2)CC1)Nc1nc(-c2ccccc2)cs1	37.4%
CCNC(=O)N1CCc2cc(OC)c(OCCc3ccc(OC)nc3)cc2C1c1ccc(OC)cc1C (stereo not given)	26.7%
CCC(C)C1CCC(O)CC1 (stereo not given)	101%
CCC(C)c1c(N)n(S(=O)(=O)c2ccc(C)cc2)oc1=O (stereo not given)	109%
COc1cc(C(=O)/C=C/c2cc(-c3cc(OC)c(OC)c(OC)c3)n[nH]2)cc(OC)c1OC	-79% (active)
O=C(C(=Cc1ccccc1)C(=O)c1ccccc1)c1ccccc1	63.4% and 89.4%
CCN1CCC2(CC1)OC(c1ccccc1)C(c1ccccc1)O2 (stereo not given)	102%
O=c1c2c(c3ccccc3n1-c1ccccc1)NC(=S)NC2c1ccccc1 (stereo not given)	74.4%
Cn1cnc(-c2cc3nccc(Oc4ccc(NC(=S)NC(=O)Cc5ccccc5)cc4F)c3s2)c1	103%
O=C(Nc1ccc(-c2nc3cc4ccccc4cc3[nH]2)cc1)c1cccc(Br)c1	48.3%
CCOC(=O)c1c2c(n3ccc(NC(=O)CCN4CCCCC4)cc13)C(=O)c1ncccc1C2=O	83.1%
Cn1c2ccccc2c2ccccc21	101%
CCOC(=O)c1c(C)oc2ncnc(Nc3ccc(NC(=O)Nc4ccc(CC)cc4)cc3)c12	128%
CCc1cc(C)cc(O)c1	94.7%
C=CCn1c(SCC(=O)Nc2ccc(C(=O)/C=C/c3cc(OC)c(OC)c(OC)c3)cc2)nnc1-c1c[nH]c2ccccc12	37%
Cc1cc2cn3c4cccnc4[nH]c(=O)c3c2cc1C	37.2%
O=c1oc2ccc(I)cc2c(=O)n1-c1ccc(I)cc1F	-2.07% (active)
